Assay outcomes as filed in PubChem.
CYP2C9 inh = inhibitors of human CYP2C9. P11712. CYP2C9 Supersomes, luciferin-H conversion, luminescence. inhibition, % at 5 µM. 96,000 compounds, 20% hits. AID 777;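 active = blocking of liver enzyme CYP2C9 beyond about 50% at 5 µM, limit read from the data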
Target sequence (P11712 whole entry, looked up): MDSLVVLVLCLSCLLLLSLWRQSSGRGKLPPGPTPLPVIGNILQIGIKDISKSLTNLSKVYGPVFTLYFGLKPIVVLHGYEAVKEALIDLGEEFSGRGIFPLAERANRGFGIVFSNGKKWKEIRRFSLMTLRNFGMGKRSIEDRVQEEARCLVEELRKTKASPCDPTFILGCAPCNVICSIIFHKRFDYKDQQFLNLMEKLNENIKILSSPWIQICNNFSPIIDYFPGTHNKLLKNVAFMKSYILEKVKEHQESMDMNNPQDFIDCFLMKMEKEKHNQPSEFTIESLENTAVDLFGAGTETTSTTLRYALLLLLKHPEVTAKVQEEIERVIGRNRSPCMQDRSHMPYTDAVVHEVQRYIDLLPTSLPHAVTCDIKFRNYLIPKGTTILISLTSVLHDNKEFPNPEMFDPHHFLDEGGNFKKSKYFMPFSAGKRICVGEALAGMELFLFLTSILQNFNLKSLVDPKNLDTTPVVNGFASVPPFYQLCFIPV
CYP2C19 inh = blocks human cytochrome P450 2C19; P33261; CYP2C19 Supersomes, luciferin-H EGE luminescence, 30 min; inhibition, % at 5 µM; 96,000 compounds, 21% hits; AID 778;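 active = CYP2C19 inhibition above a set limit at 5 µM in the primary screen, cut at about 50% in these data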
Cav3 T inh = inhibitors of human Cav3.2 T-type calcium channel; O95180; Cav3.2-expressing cells, Fluo-4 calcium fluorescence FDSS; active compounds read low; B-score at 10 µM; 100,000 compounds, 4% hits; AID 449739;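 active = single-dose well whose peak fluorescence ratio is a statistical outlier from its plate by either plate-standardised score or position-corrected B-score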
CYP2C9 activ = increases human cytochrome P450 2C9 activity; activation factor at 5 µM; AID 1024; recombinant CYP2C9, luciferin-H conversion, luminescence; active compounds read high; factor 1 = untreated enzyme, 0 = blocked; 96,000 compounds, 1.4% hits;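 active = activation factor of 2 or more for CYP2C9 at a 5 µM dose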
CYP2C19 act = activators of human cytochrome P450 2C19. P33261. recombinant CYP2C19, luciferin-H EGE luminescence; active compounds read high; 0 = fully inhibited enzyme, 1 = untreated enzyme. activation factor at 5 µM. 96,000 tested, under 10 active. AID 1025;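 active = activation factor of at least 2 at 5 µM in the primary screen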
Numbers stand for hits; n = inactive; x = no result given. The list is not random: actives were taken first. Their share in the collection is about 27%.

SMILES	CYP2C9 inh	CYP2C19 inh	Cav3 T inh	CYP2C9 activ	CYP2C19 act
CC(=O)Nn1cnc2c(c1=O)C1(CCCC1)Cc1ccccc1-2	62	88	n	n	n
CC(NC(=O)c1ccccc1NS(C)(=O)=O)c1ccccc1 (stereo unspecified)	73.1	61.7	n	n	n
COc1ccc(S(=O)(=O)NC(CC(=O)NCc2ccco2)C(C)C)cc1 (stereo unspecified)	n	61	x	n	n
O=C(Nc1ncnc2sc3c(c12)CCCCC3)c1ccccc1	n	51	n	n	n
Cc1ccc(F)c([C@H]2C3C=CCC(c4ccccc4)C3C(=O)N2Cc2ccccc2)c1 (stereo partly specified)	x	x	n	x	x
CC1CC(C)CN(CCCNC(=O)CCNC(=O)Cn2ccc3ccccc3c2=O)C1 (stereo unspecified)	n	n	n	n	n
CCOC(=O)C1=C(C)N(CCCC(=O)O)C(=O)NC1c1ccccc1OC(=O)c1cccs1 (stereo unspecified)	x	x	n	x	x
O=C(Nc1cnc2ccccc2c1)c1ccncc1	70.5	85.9	n	n	n
N#Cc1cccc(C(c2nnnn2CCc2ccccc2)N2CCN(C3CCCCC3)CC2)c1 (stereo unspecified)	n	n	n	n	n
Cc1cc(NCCN2CCOCC2)n2nc(C)c(-c3ccccc3)c2n1	n	n	n	n	n
CC(C)CCNC(=O)C1CCN(C(=O)N(C)C)CC1	n	n	n	n	n
COCCCn1c(SCC(=O)N2CCCC(C)C2)nnc1-c1ccco1 (stereo unspecified)	n	n	n	n	n
COc1ccccc1C/C(N)=N/OC(=O)c1cccc([N+](=O)[O-])c1	n	n	n	2.4	n
CCOc1ccc(-n2cnnn2)cc1S(=O)(=O)NCCc1ccc(OC)c(OC)c1	n	n	n	n	n
COc1ccc(-c2nc(Cn3c(SCc4cccc(F)c4)nc4ccncc43)c(C)o2)cc1OC	89.0	73.2	n	n	n
Cc1cccc(N2CCN(C(=O)n3ccnc3)CC2)c1C	86	100	n	n	n
COc1ccc(CCNC(=O)Cn2cnc3c(nnn3Cc3ccccc3F)c2=O)cc1OC	x	x	n	x	x
CCOc1ccc(N(CC(N)=O)S(=O)(=O)c2ccc(F)cc2)cc1	n	n	n	n	n
COc1ccc(CNC(=O)CSc2ncnc3nc[nH]c23)cc1	n	60.8	n	n	n
CC(=O)C1=C(O)C(=O)N(CCc2c[nH]c3ccccc23)C1c1ccc(O)cc1 (stereo unspecified)	52.9	n	n	n	n
CC(C)(C)NC(=O)COc1ccc(-c2ccccc2)cc1	n	n	n	n	n
Cc1cccc(N2C(=O)CC(N(C(=O)c3ccco3)c3cccc(C)c3)C2=O)c1 (stereo unspecified)	x	x	n	x	x
COC(=O)C1CCN(C(=O)Cc2ccc(OC)c(OC)c2)CC1	x	x	n	x	x
COC(=O)C1=C(C)N(CCCC(=O)O)C(=O)NC1c1cccc2ccccc12 (stereo unspecified)	x	x	n	x	x
Nc1nnnn1/N=C/C=C/c1ccccc1	n	n	n	n	n
SMILES	CYP2C9 inh	CYP2C19 inh	Cav3 T inh	CYP2C9 activ	CYP2C19 act
CSc1nc(C)cc(C)c1C#N	n	n	n	n	n
O=C(CSc1nnnn1-c1ccccc1)c1cc2ccccc2oc1=O	60	n	n	n	n
Cc1ccc2oc(=O)c3cnn(CC(=O)NCCC(C)C)c3c2c1	n	n	n	n	n
COc1ccc(Cc2nn3c(Cn4nnc5ccccc54)nnc3s2)cc1	79	87	n	n	n
CCOC(=O)c1nn(-c2ccc(C)cc2)cc1O	n	61.2	n	n	n
O=C(NCc1cc(C(F)(F)F)cc(C(F)(F)F)c1)C1CC(c2cccc([N+](=O)[O-])c2)=NO1 (stereo unspecified)	n	n	n	n	n
O=C(NCc1ccco1)c1ccc(Cn2c(=O)c3sccc3n(Cc3cccc(F)c3)c2=O)cc1	85.2	86.8	n	n	n
Cc1ccccc1-n1nnnc1Sc1nnnn1-c1ccccc1	n	88	n	n	n
Cc1nc2c(c(=O)n1Cc1ccccc1Cl)c1nc3ccccc3nc1n2Cc1ccco1	52.2	n	x	n	n
CS(=O)(=O)N1CCc2cc(-c3csc(NC(=O)Cc4ccccc4)n3)ccc21	x	x	n	x	x
CCOC(=O)CC(=O)CSc1nc(N)c(C#N)c(-c2ccc(F)cc2)c1C#N	52.9	62.2	n	n	n
C#Cc1ccc([C@@H]2C=C(C(=O)NCc3nc4ccccc4[nH]3)O[C@H](OCC)[C@H]2CCCO)cc1	x	x	n	x	x
COc1ccc(CN(CCCN2CCOCC2)C(=O)Nc2ccccc2)cc1OC	57.1	n	n	n	n
CCSC1=C(C#N)C2(CCCCC2)C(C#N)=C(N)N1	84	59	x	n	n
CC1(C)CC(=O)C=C(c2cccnc2)C1	x	x	n	x	x
COC1=CC(=O)C(O)=C(CCCCCCC/C=C/CCCCCCCC2=C(O)C(=O)C=C(OC)C2=O)C1=O	x	x	-5.2	x	x
CCn1c(N2CCN(C(=O)C34CC5CC(CC(C5)C3)C4)CC2)nc2ccccc21	n	n	n	n	n
COc1ccc(C[C@H]2CN3C(=NC[C@@H]3C)N2CCNC(=O)CCC2CCCCC2)cc1	x	x	n	x	x
CCOc1cccc(CNn2cnnc2)c1OCc1ccccc1	n	56.8	n	n	n
Fc1cc(Br)ccc1NC(=S)NCCc1ccccc1	n	76	n	n	n
Cc1ccc(S(=O)(=O)N2CCC(C(=O)Nc3ccc4c(c3)COC4=O)CC2)cc1	n	n	n	n	n
O=C(c1cc(-c2ccccc2)nc2ccccc12)N1N=C(C(F)F)CC1(O)C(F)F (stereo unspecified)	99.7	82.3	n	n	n
CN(Cc1ccccc1)C(=O)C1CCCN(Cc2ccc(Cl)cc2)C1 (stereo unspecified)	n	n	n	n	n
CC/C(O)=C(\C#N)c1nnc2n1CCCCC2	n	n	n	n	n
CCC(=O)N1CCc2cc(S(=O)(=O)NCCC(=O)N3CC=C(c4ccccc4)CC3)ccc21	n	n	n	n	n
SMILES	CYP2C9 inh	CYP2C19 inh	Cav3 T inh	CYP2C9 activ	CYP2C19 act
CCCCCn1c(SCC(=O)OC)nc2c1c(=O)[nH]c(=O)n2C	n	n	n	n	n
CCCn1nnc(NC(=O)c2ccc(OC)cc2)n1	n	n	n	n	n
CCC1=NN(C(=O)CCc2ccccc2)C(O)(C(F)(F)F)C1 (stereo unspecified)	n	67	n	n	n
COc1cccc(-c2nnc(SCC(N)=O)n2-c2ccc(Cl)cc2)c1	n	n	n	n	n
COc1ccc(NC(=O)Nc2ccc(N(C)C)cc2)cc1	n	86	n	n	n
Cc1ccccc1NC(=O)Nc1ccccc1C(=O)NCc1ccccc1	58.7	n	n	n	n
Cc1ccc(-n2ncc3c(=O)n(CC(=O)N4CCCc5ccccc54)cnc32)cc1C	x	x	n	x	x
